Records with an inconclusive call do not appear. The source made the active and inactive calls. Unless noted, calls come from the whole dose curve.
Columns and labels:
[1] = qHTS assay to identify small molecule agonists of the vitamin D receptor (VDR) signaling pathway - cell viability counter screen (AID 743224; active = well fitted curve in the direction sought with a large enough effect in the repeat runs; an effect the other way counts as inactive or inconclusive; note: series mostly up to about 63 µM; % is set by controls: 0 for no effect and ±100 for the full control effect; nearly all actives have a fitted effect of over 50% in size)
Summary of the method: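 In parallel with the bla FRET readout, cytotoxicity toward VDR-bla cells after 16 h compound exposure was assessed by CellTiter-Glo, with luminescence recorded after a 30 min room-temperature incubation.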

[2] = qHTS assay to identify small molecule antagonists of the vitamin D receptor (VDR) signaling pathway - cell viability counter screen (AID 743225; active = well fitted curve in the direction sought with a large enough effect in the repeat runs; an effect the other way counts as inactive or inconclusive; note: % is set by controls: 0 for no effect and ±100 for the full control effect; nearly all actives have a fitted effect of over 50% in size)
Summary of the method: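 Cytotoxicity toward the VDR-bla HEK 293T line was scored by ATP-based CellTiter-Glo luminescence, read in the wells already used for the beta-lactamase readout after 16 h compound treatment under 3 nM 1-alpha,25-dihydroxyvitamin D3 stimulation.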

[3] = qHTS assay to identify small molecule agonists of the NFkB signaling pathway (AID 1159509; active = well fitted curve in the direction sought with a large enough effect in the signal ratio in the repeat runs, not every such curve was filed as active; the % refers to the signal ratio; note: series mostly up to about 61 µM; % is set by controls: 0 for no effect and ±100 for the full control effect)
Summary of the method: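 Readout: FRET fluorescence, 405 nm excitation, 460/530 nm emission; beta-lactamase expression disrupts FRET. Cells: ME-180 stably carrying NF-kB-driven bla reporter. Compound exposure 5 hr, 37 C, 5% CO2.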

[4] = qHTS assay to identify small molecule agonists of the NFkB signaling pathway - cell viability counter screen (AID 1159515); note: series mostly up to about 61 µM; % is set by controls: 0 for no effect and ±100 for the full control effect; nearly all actives have a fitted effect of over 55% in size
Summary of the method: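 Plate 2,000 NFkB-bla ME-180 cells/well; incubate overnight. Add compounds, 5 hr at 37 C. Add FRET substrate, 1.5 hr RT. Add CellTiter-Glo, 30 min RT; read luminescence.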

[5] = qHTS assay to identify small molecule agonists of the endoplasmic reticulum stress response signaling pathway (AID 1159516; active = well fitted activation curve with a large enough effect in the signal ratio in the repeat runs, not every such curve was filed as active; the % refers to the signal ratio; note: % is set by controls: 0 for no effect and ±100 for the full control effect)
Summary of the method: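 Beta-lactamase expression from the ER stress response element in HeLa reporter cells is quantified with the LiveBLAzer B/G FRET substrate, read at 405 nm excitation after 2 hr at room temperature, following 5 hr compound treatment at 37 C.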

[6] = qHTS assay to identify small molecule agonists of the endoplasmic reticulum stress response signaling pathway - cell viability counter screen (AID 1159517); note: series mostly up to about 61 µM; % is set by controls: 0 for no effect and ±100 for the full control effect; nearly all actives have a fitted effect of over 50% in size
Summary of the method: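 Cytotoxicity of test compounds toward ESRE-bla HeLa cells was assessed after 5 hr exposure. The luminescent CellTiter-Glo signal was measured 30 min after reagent addition.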

[7] = qHTS assay to identify small molecule antagonists of the retinoid-related orphan receptor gamma (ROR-gamma) signaling pathway - cell viability counter screen (AID 1159520; active = well fitted curve in the direction sought with a large enough effect in the repeat runs; an effect the other way counts as inactive or inconclusive; note: % is set by controls: 0 for no effect and ±100 for the full control effect; nearly all actives have a fitted effect of over 50% in size)
Summary of the method: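 Tet-on ROR gamma CHO cells (1,000/well) were plated 4 hr, given compounds in DMSO for 2 hr at 37 C, then induced with 1 uM final doxycycline for 16 hr. Viability was read as ATP by CellTiter-Glo luminescence after 30 min.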

[8] = biological target: Nuclear receptor ROR-gamma (Homo sapiens) (UniProt P51449); assay: qHTS assay to identify small molecule antagonists of the retinoid-related orphan receptor gamma (ROR-gamma) signaling pathway (AID 1159521; active = well fitted curve in the direction sought with a large enough effect in the repeat runs; an effect the other way counts as inactive or inconclusive)
Summary of the method: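 Readout: ONE-Glo luciferase luminescence, 30 min at room temperature. System: Tet-on RORγ CHO, RORE-LUC. Sequence: compound 2 h, doxycycline 1 uM final, 16 h at 37 C.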

[9] = qHTS assay to identify small molecule agonists of the AP-1 signaling pathway - cell viability counter screen (AID 1159525); note: nearly all actives have a fitted effect of over 55% in size
Summary of the method: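 Each titration point was normalised to DMSO and tetra n-octyl ammonium bromide controls. The read was Cell Titer Glo luminescence after 30 min at RT, following 5 h compound exposure of ME-180 AP-1-bla cells at 37 °C.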

[10] = qHTS assay to identify small molecule agonists of the AP-1 signaling pathway (AID 1159526); note: % is set by controls: 0 for no effect and ±100 for the full control effect

COc1ccc(C(=O)Nc2ccccc2)cc1[N+](=O)[O-]
inactive: outcome [1] | outcome [2] | outcome [3] | outcome [4] | outcome [5] | outcome [6] | Potency [7] | Potency [8] | outcome [9] | Potency [10]

FC1(F)C(F)(F)C(F)(F)C2(F)C(F)(C1(F)F)C(F)(F)C(F)(F)C1(F)C(F)(F)C(F)(F)C(F)(F)C(F)(F)C12F (stereo unspecified)
inactive: outcome [1] | outcome [2] | outcome [3] | outcome [4] | outcome [5] | outcome [6] | Potency [7] | Potency [8] | outcome [9] | Potency [10]

CCCC1CCCC(=O)O1 (stereo unspecified)
inactive: outcome [1] | outcome [3] | outcome [4] | outcome [5] | outcome [6] | Potency [7] | Potency [8] | outcome [9] | Potency [10]

CCCCCCCCCC(C)C=O (stereo unspecified)
inactive: outcome [1] | outcome [3] | outcome [4] | outcome [5] | outcome [6] | Potency [7] | Potency [8] | outcome [9] | Potency [10]

Cc1c(Cl)cccc1[N+](=O)[O-]
inactive: outcome [1] | outcome [2] | outcome [3] | outcome [4] | outcome [5] | outcome [6] | Potency [7] | Potency [8] | outcome [9] | Potency [10]

CCCc1ccc(OC)cc1
inactive: outcome [1] | outcome [2] | outcome [3] | outcome [4] | outcome [5] | outcome [6] | Potency [7] | Potency [8] | outcome [9] | Potency [10]

N#Cc1ccc(CC(=O)c2cccc(C(F)(F)F)c2)cc1
inactive: outcome [1] | outcome [3] | outcome [4] | outcome [5] | outcome [6] | Potency [7] | Potency [8] | outcome [9] | Potency [10]

O=C(O)c1ccccc1-n1cc(C(=O)O)c(=O)c2cc(Nc3c(F)cc(F)cc3Cl)c(Cl)cc21
inactive: outcome [1] | outcome [3] | outcome [4] | outcome [5] | outcome [6] | Potency [7] | Potency [8] | outcome [9] | Potency [10]

CC1=CC(=C(c2ccc(N)cc2)c2ccc(N)cc2)C=CC1=N
inactive: activity change, negative = cytotoxicity [1] -18.2% [at 5.95 µM] | activation [3] 0.0131% [at 6.95 µM] | activity, negative = cytotoxic [4] 11% [at 6.95 µM] | activation [5] -5.36% [at 6.95 µM] | activity change, negative = cytotoxicity [6] -9.14% [at 6.95 µM] | activity, negative = cytotoxicity [7] -12.6% [at 8.39 µM] | activity change, negative = inhibition [8] -15.2% [at 8.39 µM] | viability change, negative = cytotoxic [9] 23.5% [at 6.97 µM] | activation [10] -9.58% [at 6.97 µM]

C[Si](C)(C)O[Si](C)(C)O[Si](C)(C)C
inactive: outcome [1] | outcome [2] | outcome [3] | outcome [4] | outcome [5] | outcome [6] | Potency [7] | Potency [8] | outcome [9] | Potency [10]

C=C[Si](OCC)(OCC)OCC
inactive: outcome [1] | outcome [3] | outcome [4] | outcome [5] | outcome [6] | Potency [7] | Potency [8] | outcome [9] | Potency [10]

COc1cccc([C@H](O)C2CCN(CCc3ccc(F)cc3)CC2)c1OC
inactive: outcome [1] | outcome [2] | outcome [3] | outcome [4] | outcome [5] | outcome [6] | Potency [7] | Potency [8] | outcome [9] | Potency [10]

CCCCCCCCOCCCN
inactive: outcome [3] | outcome [4] | outcome [5] | outcome [6] | Potency [7] | Potency [8] | outcome [9]

CC(=O)Oc1cccc2c1C(=O)c1c(OC(C)=O)cc(C(=O)O)cc1C2=O
inactive: outcome [1] | outcome [2] | outcome [3] | outcome [4] | outcome [5] | outcome [6] | Potency [7] | Potency [8] | outcome [9] | Potency [10]

CC(C)(Cc1c[nH]c2ccccc12)NCC(O)COc1ccccc1C#N (stereo unspecified)
inactive: outcome [3] | outcome [4] | outcome [5] | outcome [6] | Potency [7] | Potency [8] | outcome [9] | Potency [10]

CCn1nc(Cc2ccccc2)cc1C1CCN(C[C@H]2C[C@H](N(C)[C@@H](C(=O)O)C(C)C)C[C@@H]2c2cccc(F)c2)CC1
inactive: outcome [1] | outcome [3] | outcome [4] | outcome [5] | outcome [6] | Potency [7] | Potency [8] | outcome [9] | Potency [10]

CC1=C(C)C(=O)C(C(CCCCCC(=O)O)c2ccccc2)=C(C)C1=O (stereo unspecified)
inactive: outcome [1] | outcome [2] | outcome [3] | outcome [4] | outcome [5] | outcome [6] | Potency [7] | Potency [8] | outcome [9] | Potency [10]

CC(C)(C)N
inactive: outcome [1] | outcome [2] | outcome [3] | outcome [4] | outcome [5] | outcome [6] | Potency [7] | Potency [8] | outcome [9] | Potency [10]

CCC(CC)C(=O)O
inactive: outcome [1] | outcome [2] | outcome [3] | outcome [4] | outcome [5] | outcome [6] | Potency [7] | Potency [8] | outcome [9] | Potency [10]

CCN(CCCCOC(=O)c1ccc(OC)c(OC)c1)C(C)Cc1ccc(OC)cc1 (stereo unspecified)
inactive: outcome [1] | outcome [3] | outcome [4] | outcome [5] | outcome [6] | Potency [7] | Potency [8] | outcome [9] | Potency [10]

O=C(O)c1ccccc1[N+](=O)[O-]
inactive: outcome [1] | outcome [2] | outcome [3] | outcome [4] | outcome [5] | outcome [6] | Potency [7] | Potency [8] | outcome [9] | Potency [10]

NC(=O)c1cc[n+](CC2=C(C(=O)[O-])N3C(=O)[C@@H](NC(=O)Cc4cccs4)[C@H]3SC2)cc1
inactive: outcome [1] | outcome [3] | outcome [4] | outcome [5] | outcome [6] | Potency [7] | Potency [8] | outcome [9] | Potency [10]

Cc1c(Cl)cccc1Nc1ccccc1C(=O)O
inactive: outcome [1] | outcome [2] | outcome [3] | outcome [4] | outcome [5] | outcome [6] | Potency [7] | Potency [8] | outcome [9] | Potency [10]

CCCCOc1ccc(N)cc1
inactive: outcome [1] | outcome [2] | outcome [3] | outcome [4] | outcome [5] | outcome [6] | Potency [7] | Potency [8] | outcome [9] | Potency [10]

OCCCO
inactive: outcome [1] | outcome [2] | outcome [3] | outcome [4] | outcome [5] | outcome [6] | Potency [7] | Potency [8] | outcome [9] | Potency [10]

From PubChem BioAssay (Tox21)
